Where “and” joins values, the source holds several entries; their conditions need not be identical. Equal values may be shown once. Out of some 5,500 compounds screened, about 2,000 (36%) were called active. About 18% were inconclusive and are not listed. Cut-off read from the data, not from the text of the source: active = normalized growth mostly below about 0.91 (no sharp cut-off); inconclusive = no clear call, values can overlap the other calls; inactive = mostly above about 0.92. This is one part of the list.
Assay: chemical genetic growth profiling, strain panel (AID 1159580);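 note: tested at 20 µM; growth read once vehicle control cultures reached saturation at 30 °C; 1 = growth at the plate median or of vehicle wells; lower values mean less growth of the strain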
Conditions: S. cerevisiae deletion strains, growth OD

Measured: normalized growth

CC(C)(S)[C@@H](N)C(=O)O
inactive: locus YAL013W, strain DEP1, active compounds read low 1.02 | locus YAL021C, strain ccr4, active compounds read low 1.01 | locus YAL026C, strain drs2, active compounds read low 1.01 | locus YAL030W, strain snc1, active compounds read low 1.01 | locus YBL061C, strain skt5, active compounds read low 1 | locus YBR009C, strain hhf1, active compounds read low 0.992 | locus YBR021W, strain FUR4, active compounds read low 1.03 | locus YBR023C, strain chs3, active compounds read low 1.01 | locus YBR171W, strain sec66, active compounds read low 1.01 | locus YBR229C, strain ROT2, active compounds read low 1.01 | locus YBR231C, strain swc5, active compounds read low 1 | locus YBR279W, strain paf1, active compounds read low 0.997 | locus YCL011C, strain gbp2, active compounds read low 1 | locus YCL016C, strain dcc1, active compounds read low 1 | locus YCL029C, strain bik1, active compounds read low 0.991 | locus YCL061C, strain MRC1, active compounds read low 1.01 | locus YCL069W, strain vba3, active compounds read low 0.993 | locus YCR088W, strain abp1, active compounds read low 1.01 | locus YDL005C, strain med2, active compounds read low 0.995 | locus YDL035C, strain GPR1, active compounds read low 1.01 | locus YDL040C, strain nat1, active compounds read low 1 | locus YDL074C, strain BRE1, active compounds read low 1.03 | locus YDL101C, strain DUN1, active compounds read low 1.03 | locus YDL134C, strain PPH21, active compounds read low 1.01 | locus YDL185W, strain tfp1, active compounds read low 0.988 | locus YDL192W, strain arf1, active compounds read low 0.984 | locus YDR001C, strain nth1, active compounds read low 1 | locus YDR069C, strain doa4, active compounds read low 0.997 | locus YDR101C, strain arx1, active compounds read low 0.986 | locus YDR137W, strain rgp1, active compounds read low 1.05 | locus YDR150W, strain NUM1, active compounds read low 1.01 | locus YDR159W, strain sac3, active compounds read low 0.994 | locus YDR162C, strain NBP2, active compounds read low 1 | locus YDR195W, strain ref2 0.997 | locus YDR297W, strain sur2, active compounds read low 1.01 | locus YDR318W, strain mcm21, active compounds read low 0.994 | locus YDR334W, strain swr1, active compounds read low 1.01 | locus YDR335W, strain msn5, active compounds read low 0.986 | locus YDR388W, active compounds read low 0.991 | locus YDR392W, strain spt3, active compounds read low 0.96 | locus YDR502C, strain sam2, active compounds read low 0.996 | locus YEL003W, strain gim4, active compounds read low 0.995 | locus YEL037C, strain rad23, active compounds read low 1 | locus YEL061C, strain CIN8 (second series), active compounds read low 0.995 | locus YEL061C, strain CIN8, active compounds read low 1.01 | locus YER015W, strain faa2, active compounds read low 1.01 | locus YER016W, strain bim1, active compounds read low 0.994 | locus YER110C, active compounds read low 0.989 | locus YER111C, strain swi4, active compounds read low 1.01 | locus YER155C, strain BEM2 (second series), active compounds read low 0.985 | locus YER155C, strain BEM2, active compounds read low 1.01 | locus YER167W, strain BCK2, active compounds read low 1.01 | locus YFR010W, strain ubp6, active compounds read low 0.998 | locus YGL078C, strain dbp3, active compounds read low 0.991 | locus YGL086W, strain mad1, active compounds read low 0.995 | locus YGL167C, strain pmr1, active compounds read low 1 | locus YGL173C, strain kem1, active compounds read low 1 | locus YGL227W, strain vid30, active compounds read low 0.992 | locus YGL240W, strain doc1, active compounds read low 1.01 | locus YGL248W, strain PDE1, active compounds read low 1.02 | locus YGL253W, strain hxk2, active compounds read low 0.993 | locus YGR135W, strain pre9, active compounds read low 0.989 | locus YGR252W, strain gcn5, active compounds read low 1.01 | locus YHR013C, strain ard1, active compounds read low 1 | locus YHR027C, strain rpn1, active compounds read low 1.03 | locus YHR030C, strain SLT2, active compounds read low 1.01 and 0.999 | locus YHR079C, strain IRE1 (second series), active compounds read low 0.987 | locus YHR079C, strain IRE1, active compounds read low 0.982 | locus YHR094C, strain hxt1, active compounds read low 0.986 | locus YHR129C, strain ARP1, active compounds read low 1.01 | locus YHR142W, strain chs7, active compounds read low 1.01 | locus YHR200W, strain rpn10, active compounds read low 1 | locus YIL066C, strain RNR3, active compounds read low 1.01 | locus YIL073C, strain SPO22, active compounds read low 0.975 | locus YIL125W, strain kgd1, active compounds read low 0.997 | locus YIR030C, strain dcg1, active compounds read low 0.989 | locus YJL092W, strain hpr5, active compounds read low 1 | locus YJL095W, strain BCK1 (second series), active compounds read low 1 | locus YJL095W, strain BCK1, active compounds read low 1.05 and 1 | locus YJL115W, strain asf1, active compounds read low 0.995 | locus YJL129C, strain trk1, active compounds read low 0.987 | locus YJL134W, strain LCB3, active compounds read low 1.01 | locus YJL154C, strain vps35, active compounds read low 0.994 | locus YJL164C, strain tpk1, active compounds read low 1.01 | locus YJL166W, strain qcr8, active compounds read low 1.01 | locus YJL168C, strain set2, active compounds read low 0.999 | locus YJL187C, strain SWE1 (second series), active compounds read low 1.01 | locus YJL187C, strain SWE1, active compounds read low 1

— PubChem BioAssay AID1159580 (chemical genetic matrix, 2015)
